# High-throughput results as filed in PubChem BioAssay.
# In the library only some 7.6% were active in any assay of this set; here they are far more common.
# MCF10A rereplic = inducers of DNA re-replication in MCF 10A breast cells; hit rate 2.9% among 350,000; MCF 10A DNA re-replication, Hoechst nuclear intensity, 48 h; AID 624296; Potency, µM (top dose mostly 46.1 µM), without a hit: at the highest dose activity, positive = re-replication, most hits filed as activators; further: potency means the concentration at half of the fitted maximal effect; % of control where 0% means no effect; nearly all actives have a fitted effect of over 50% in size
# KB-3-1 cytotox = kills parental KB-3-1 adenocarcinoma cells. KB-3-1 viability, CellTiter-Glo ATP luminescence, 72 h. Potency, µM (series often up to 46.1 µM), actives largely listed as cytotoxic. hit rate 1.4% among 400,000. AID 1347075; further: potency means the concentration at half of the fitted maximal effect; on the % scale 0 is the no-effect control and ±100 the full control effect; nearly all actives have a fitted effect of over 60% in size
#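 Luminescent ATP read-out (CellTiter-Glo) measures survival of drug-naive KB-3-1 cells after 72 h compound exposure at 37 °C. Titration series was screened from lowest to highest concentration, with DMSO vehicle plates as background controls.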
# KCNH2 3.1 block = blocks the human KCNH2 3.1 channel isoform; activity change, % (tested at about 1.8 µM); hit rate 0.95% among 340,000; AID 720553; U2OS KCNH2 3.1, thallium flux FluxOr; active compounds read low;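 active means maximum activity change below -70%; inconclusive means maximum activity change from -70% to -50%; inactive means maximum activity change above -50%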;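 further: thallium influx rate constant from kinetic fluorescence after stimulation buffer; on the % scale 0 is the no-effect control and ±100 the full control effect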
#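 Steps: virus added to U2OS suspension (4 h, RT, dark); medium with 10% FBS added, cells plated, 37 C overnight; FluxOr/Red40 loading buffer 45 min RT; stimulation buffer, 2 min kinetic read; rate constant normalized.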
# KB-V1 MDR tox = KB-V1 MDR subline cytotoxicity; KB-V1 MDR cells viability, CellTiter-Glo, 72 h; Potency, µM (top dose mostly 46.1 µM), hits mostly cytotoxic; hit rate 3.4% among 400,000; AID 1347076; further: potency means the concentration at half of the fitted maximal effect; on the % scale 0 is the no-effect control and ±100 the full control effect; nearly all actives have a fitted effect of over 60% in size
#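 KB-V1, DMEM (no phenol red) + 10% FBS; cpd pin-transferred, titration series; 72 h, 37 degrees C; CellTiter-Glo, luminescence. Data normalized, curve-fit.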
# SW480 rerep = DNA re-replication induction in SW480 cells; SW480 DNA re-replication, Hoechst DNA content imaging, 48 h; Potency, µM (highest dose often 46.1 µM), without a hit: at the highest dose re-replication activation, most hits filed as activators; hit rate 1.8% among 340,000; AID 624297; further: potency means the concentration at half of the fitted maximal effect; % of control where 0% means no effect; nearly all actives have a fitted effect of over 55% in size
#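 Treated cells incubate 48 hr (37 C, 5% CO2), are stained 40 min with Hoechst, and nuclear fluorescence is enumerated; a rise in nuclei with high DNA signal marks re-replication.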
# hERG WT inh = inhibitors of human wildtype KCNH2 potassium channel; Q12809; U2OS, BacMam KCNH2, thallium flux FluxOr; active compounds read low; activity change, % at 1.84 µM; hit rate 0.37% among 340,000;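 active means maximum activity change below -70%; inconclusive means maximum activity change between -70% and -50%; inactive means maximum activity change above -50%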; further: on the % scale 0 is the no-effect control and ±100 the full control effect
# Target sequence (Q12809 whole entry, looked up): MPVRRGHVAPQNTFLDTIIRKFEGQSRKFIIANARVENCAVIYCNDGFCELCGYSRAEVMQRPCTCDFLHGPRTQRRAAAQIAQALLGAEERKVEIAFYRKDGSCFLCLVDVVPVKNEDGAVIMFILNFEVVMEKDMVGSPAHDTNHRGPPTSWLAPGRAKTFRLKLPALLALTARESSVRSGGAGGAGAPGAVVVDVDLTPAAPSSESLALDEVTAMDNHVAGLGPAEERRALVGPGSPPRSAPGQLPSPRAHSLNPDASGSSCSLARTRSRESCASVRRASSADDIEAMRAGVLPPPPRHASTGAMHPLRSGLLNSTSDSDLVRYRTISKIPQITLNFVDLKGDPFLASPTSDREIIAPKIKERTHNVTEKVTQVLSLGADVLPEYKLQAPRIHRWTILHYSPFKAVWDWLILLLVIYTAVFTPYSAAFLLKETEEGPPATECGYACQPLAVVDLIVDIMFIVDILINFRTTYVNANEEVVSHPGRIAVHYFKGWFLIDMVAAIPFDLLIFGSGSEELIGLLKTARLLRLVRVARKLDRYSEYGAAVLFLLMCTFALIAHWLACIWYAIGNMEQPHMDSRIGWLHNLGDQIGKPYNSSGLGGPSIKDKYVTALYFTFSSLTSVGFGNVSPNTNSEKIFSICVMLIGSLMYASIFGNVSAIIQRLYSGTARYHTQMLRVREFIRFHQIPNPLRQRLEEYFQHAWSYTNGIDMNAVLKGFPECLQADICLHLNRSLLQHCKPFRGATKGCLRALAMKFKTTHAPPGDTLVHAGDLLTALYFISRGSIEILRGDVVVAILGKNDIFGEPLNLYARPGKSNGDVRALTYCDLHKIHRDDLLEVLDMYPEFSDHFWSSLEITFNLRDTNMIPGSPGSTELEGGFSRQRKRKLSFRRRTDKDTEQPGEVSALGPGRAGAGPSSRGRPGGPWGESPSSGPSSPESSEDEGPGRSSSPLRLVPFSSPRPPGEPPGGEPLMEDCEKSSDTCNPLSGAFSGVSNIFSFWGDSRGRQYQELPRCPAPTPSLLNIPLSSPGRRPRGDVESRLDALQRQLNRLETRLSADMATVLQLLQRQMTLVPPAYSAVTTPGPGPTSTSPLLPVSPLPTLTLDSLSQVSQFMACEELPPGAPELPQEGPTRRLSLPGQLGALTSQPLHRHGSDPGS
#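 U2OS cells transduced with wild-type KCNH2 virus are loaded with FluxOr dye for 45 min, and thallium flux is measured in kinetic reads before and after stimulation buffer. Rate constants are normalized to DMSO controls.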
# The depositor's hits bear a star; i = inactive; u = inconclusive; x = not tested or not shown; ! = not confirmed by another sample; [ ] = dose if it differs, or a comment. Unless noted, the call rests on the fitted dose curve; in most records, active means well fitted curve in the direction sought with a large enough effect; inconclusive means small, poorly fitted or top-dose-only effect, or another doubt; inactive means no such curve, though single readings can be large; an effect the other way counts as inactive or inconclusive.
SMILES,MCF10A rereplic,KB-3-1 cytotox,KCNH2 3.1 block,KB-V1 MDR tox,SW480 rerep,hERG WT inh
Cc1cc(C)c(N=Cc2c(O)n(-c3nccs3)c(=O)c3ccccc23)c(C)c1,8%,i,7,i,16%,4
Cc1ccc(NC(=O)CCSc2nnc3ccccn23)cc1,0%,i,-2,i,3%,-3
CC(=O)Nc1ccc(Sc2ccc([N+](=O)[O-])o2)cc1,1.8µM*,i,2,u,5.8µM*,14
c1ccc2c(c1)OCCOCCOCCOCCOCCOc1ccccc1OCCOCCOCCO2,u,5.2µM*,-5,5.2µM*,u,24
Cc1nn(C)cc1S(=O)(=O)Nc1ccc2c(c1)OCCO2,0%,i,-9,i,-4%,-3
Cc1cnc(C(=O)Nc2ccc(N3CCN(C(=O)OC(C)(C)C)CC3)cc2)cn1,u,5.8µM*,7,i,u,1
COC(=O)c1cc2oc(C)cc2n1Cc1ccccc1Cl,x,i,x,i,x,x
CCOc1cccc(C(=O)Nc2cc(C)c(O)c(-c3nc4ncccc4o3)c2)c1,x,i,x,i,x,x
O=C(CNC(=O)C1CCCCC1)OCC(=O)c1ccc2c(c1)CCC2,x,u,x,i,x,x
CCc1nc2ccc(C(=O)Nc3cccc(OCC(=O)N(C)C)c3)cn2c1N(C)C(=O)c1cccc(OC)c1,x,i,x,i,x,x
Cc1ccc(NC(=O)COC(=O)CCC2CCCC2)c(Br)c1,-3%,i,-7,i,4%,-2
Cc1ccc(C(=O)Nc2c(C(=O)NCc3ccco3)cnn2-c2ccccc2)cc1,-1%,i,8,i,-4%,-3
O=C(/C=C/c1ccccc1Cl)c1ccccc(=O)c1O,10µM*,21µM*,-7,18µM*,12µM*,-2
CCN1CCOC(CC(=O)Nc2cccc([N+](=O)[O-])c2)C1=O (stereo not drawn),21µM*,i,6,i,109%,9
CC(NC(=O)c1cccnc1)C(=O)N1CCCCC1 (stereo not drawn),-2%,i,0,i,-1%,-2
Cc1ccc(C(=O)N/N=c2\sc3ccccc3n2C)cc1,u,i,1,i,0.65µM*,-2
Cc1ccccc1-c1nc(CN2CCC(C(=O)NCCCN3CCCC(C)C3)CC2)c(C)o1 (stereo not drawn),7%,i,5,i,21µM*,5
CCOC(=O)c1c(-c2ccc(C)cc2)csc1NC(=O)CCSc1nnc2ccccn12,u,i,0,16µM*,-2%,-1
CCc1nc(N)nc(N)c1-c1ccc(Cl)c(N=[N+]=[N-])c1,u,12µM*!,-22,16µM*,14%,35
COc1ccc(C(=O)Nc2cccc([N+](=O)[O-])c2)cc1Br,5%,i,-2,i,-8%,4
CC(C)c1ccc(CC(=O)N2CCC2(C)C(=O)Nc2cnc3ccccc3c2)cc1 (stereo not drawn),x,i,x,i,x,x
Cc1ccc(NC2CCCN(C(=O)c3cc(C(C)C)[nH]n3)C2)cc1C (stereo not drawn),0%,i,9,i,-4%,-5
CCCCNC(=O)C(NC(=O)c1ccc(=O)[nH]c1)C(=O)c1ccccc1 (stereo not drawn),x,i,x,i,x,x
COc1ccccc1CCC(=O)O,x,i,x,i,x,x
CCOC(=O)C(=O)NCC(c1cccs1)S(=O)(=O)c1ccc(F)cc1 (stereo not drawn),-18%,i,-138*,i,-55%,-10
CC(=O)N1CCCc2cc(S(=O)(=O)CCC(=O)N3CCN(c4cccc(C)c4)C(C)C3)ccc21 (stereo not drawn),8%,i,-93*,u,-8%,-4
COc1c(C)cc(Br)cc1C(=O)Nc1ccccc1C,1.5µM*,i,-13,i,-37%,10
Cn1cc([N+](=O)[O-])c(C(=O)NCc2ccccc2)n1,4%,i,1,i,4%,0
CC1=C(C)CS(=O)N(S(=O)(=O)c2ccccc2)C1 (stereo not drawn),u,i,17,u,u,-2
